# Results published in PubChem BioAssay (NCI).
# Compounds without any hit were thinned out: in the full panel of roughly 83,000, 20% have a hit.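 Testing used 96-well plates and a 48-hour single-concentration exposure. Example: -40 means 40% of the starting cells died.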 Unmarked numbers belong to inactive results. Active and inactive are the calls of the source. Rule for the calls: active = growth percent below 10; inactive = the rest.
# Tested on: EKVX NSCLC
# Assay: NCI-60 one-dose screen, 48 h (100 = growth as untreated, 0 = no growth, -100 = all killed)
# Details: 10 µM unless noted
row,Compound,growth
1,CC(C)=CCC[C@](C)(O)[C@H]1CC[C@]2(C)[C@@H]1CC[C@@H]1[C@@]3(C)CC[C@H](N)C(C)(C)[C@@H]3CC[C@]12C,73.4%
2,Cc1cc2nc(C(Cl)Cl)nc(-c3ccc(S(=O)(=O)N(C)C)cc3)n2n1,48.7%
3,CCCCCCNC(=O)Oc1ccc(/C(=C(/C)c2ccc(OC)cc2)c2ccc(OCCN3CCCCCC3)cc2)cc1,54.8%
4,Cc1nc(/N=C(N)/N=C(\N)c2cccc(Br)c2)sc1C,60.2%
5,O=c1nc(Nc2ccc([N+](=O)[O-])cc2O)sc2ccccc12,38%
6,C#CCOc1ccc(-c2csc(NC(=O)C=C)n2)cc1NS(=O)(=O)c1cccc2c(N(C)C)cccc12,66.1%
7,COc1ccc(C2CC(c3cccc(OCCCCOc4cccc(C5=NOC(c6ccc(OC)cc6)C5)c4)c3)=NO2)cc1 (stereo not given),102%
8,Cc1ccc(OCc2occc2C(=O)N2CCOCC2)cc1,96.5%
9,O=S(=O)(NCCCNc1nccc(-c2[nH]c(-c3ccccc3)nc2-c2ccc(F)c(O)c2)n1)c1cccc2ccccc12,82%
10,CCc1cc(OC(=O)N2CCC(N3CCCCC3)CC2)ccc1Nc1cc(-c2ccc(-n3cccn3)cc2)[nH]n1,97%
11,O=C(COc1ccc(/C=C2\C(=O)Nc3ccc(F)cc32)cc1)Nc1ccccc1,95.8%
12,CC1=C(C)C(=O)C(Nc2cccc(C(=O)OC(C)(C)C)c2)=CC1=O,81.2%
13,Cn1cc(-c2nnc(N)nc2-c2c[nH]c3ccc(F)cc23)c2cc(Br)ccc21,27.7%
14,Cn1c(SCC(=O)c2ccc(F)cc2)nc2ccccc2c1=O,79.6%
15,CN1CCN(c2ccc(Nc3nc(NCCCNS(=O)(=O)c4cccc5ccccc45)c4sccc4n3)cc2)CC1,36.1%
16,CCCCCC[n+]1ccc(SCC(=O)n2ccc3ccccc32)c2ccccc21,83.8%
17,COc1ccc(-c2cc(-c3ccc(N(C)C)cc3)n3c(n2)nc2ccccc23)cc1,56.5%
18,CC(=O)N(O)CCCCCNC(=O)CCC(=O)N(O)CCCCCNC(=O)CCC(=O)N(O)CCCCCN(CCCCCCCCCC[P+](c1ccccc1)(c1ccccc1)c1ccccc1)CCCCCCCCCC[P+](c1ccccc1)(c1ccccc1)c1ccccc1,5.96% (active)

row,Compound,growth
1,CC1=C(C)C(=O)C(Nc2ccc3c(c2)OCCO3)=C(Br)C1=O,73.7%
2,COc1ccc2c(c1)C=CC1(O2)Oc2ccc(OC)cc2C=C1C (stereo not given),47.3%
3,C/C(=C(\c1ccc(O)cc1)c1ccc(OCCN2CCCCCC2)cc1)c1ccc(Cl)cc1,-81.2% (active)
4,Brc1cccc(-c2cc(-c3ccc4c(c3)OC=CO4)[nH]n2)c1,56.7%
5,COc1ccc(C(C)=C(c2ccc(OCCN(C)C)cc2)c2ccc(OCCN(C)C)cc2)cc1,13.5%
6,NS(=O)(=O)c1ccc(Nc2nc(N/N=C/c3ccc4c(c3)OCO4)nc(Nc3ccccc3)n2)cc1,73.2%
7,COc1ccc(C2c3[nH]c4ccc(Cl)cc4c3CCN2c2oc(CO)nc2C#N)cc1 (stereo not given),59.4%
8,CCc1cc2c(cc1Cl)nc1c(=O)[nH]c(=O)nc-1n2CCOCC(C)C,68.1%
9,COc1ccc(-c2c3c(cn2Cc2cccc(OC)c2)-c2oncc2CCC3)cc1,97.6%
10,COc1ccc(/C(=N\NC(N)=S)c2ccc(Cl)cc2)cc1OC,50.8%
11,O=C(CSc1nnc(-c2ccc(Cl)cc2)n1-c1ccccc1)Nc1ccccc1Cl,69.7%
12,COc1ccc(-c2c(C(N)=O)c(N)n(Cc3nc4ccccc4[nH]3)c(=O)c2C#N)c(OC)c1,95.4%
13,COc1ccc(-c2cnc(NC(=O)CCCCCCNC(=O)C(O)(O)C(F)(F)F)s2)cc1,19.6%
14,C#C[C@]1(O)CC[C@H]2[C@@H]3CC=C4c5sc(Nc6cc(C)cc(C)c6)nc5CC[C@]4(C)[C@H]3CC[C@@]21C,-3.54% (active)
15,COC(=O)CNC(=O)c1cccc(-c2cc(=O)c3c(OC)c(OC)c(OC)cc3o2)c1,102%
16,CCC1=Cc2c(OC)cccc2OC12C=Cc1c(OC)cccc1O2 (stereo not given),52.4%
17,Cc1ccc2c(n1)C(=O)C(Cl)=C(Nc1ccc(C#N)cc1)C2=O,93%
